An excerpt weighted towards active compounds, which were near 5.4% of everything screened.
CSC inhib – blocks cancer stem cells | cancer stem cell-like cells viability, luminescence | 300,000 compounds, 1.1% hits | inhibition, % at 7.5 µM; in the data active = inhibition above about 75%; inconclusive = no clear call, values can overlap the other calls; tested in HMLE shEcad cells
ALR inh – human ALR oxidase inhibition via reduced H2O2; P55789; purified ALR, DTT oxidation, H2O2 HRP-luminol luminescence; inhibition, % (concentration not given with the values); 290,000 compounds, 3.8% hits; AID 485317;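 active = mean replicate inhibition above about 79%, with every replicate also reaching it, limit read from the data; inconclusive = only one of the two criteria met; inactive = mean below limit and not every replicate reaching it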
PP1 counter – counter-screen for PP5 inhibitors: inhibitors of human PP1-alpha. 320,000 compounds, 0.9% hits. P62136. inhibition, % at 6.7 µM. purified PP1alpha, OMFP fluorescence. AID 2235;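 active = inhibition above the mean inhibition of all tested compounds plus 3 SD, computed separately for each screening campaign, cut at about 15% in these data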
Calb FLC – affects C. albicans growth with fluconazole; C. albicans CaCi-2 (fluconazole-resistant clinical isolate) + fluconazole, Alamar Blue growth, 48 h; growth inhibition, % (concentration not given with the values); 300,000 compounds, 0.57% hits;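 active = growth inhibition above about 58% in most replicates, limit read from the data, passing the limit was not always enough; inconclusive = exactly half the replicates above a set limit; inactive = most replicates below a set limit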;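 also: all wells also contain fluconazole at 8 µg/ml as a sub-toxic cotreatment; 0% = median of DMSO wells and 100% = median of geldanamycin control wells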
PP5 inh – PP5 (human) phosphatase inhibition; purified PP5c, OMFP substrate fluorescence; inhibition, % at 6.7 µM; 320,000 compounds, 0.18% hits; AID 1987;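 active = inhibition above the campaign's mean inhibition across all tested compounds plus 3 SD, cut at about 9.5% in these data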;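 also: 0% = DMSO only and 100% = 100 µM cantharidin control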
Target sequence (P53041 whole entry, looked up): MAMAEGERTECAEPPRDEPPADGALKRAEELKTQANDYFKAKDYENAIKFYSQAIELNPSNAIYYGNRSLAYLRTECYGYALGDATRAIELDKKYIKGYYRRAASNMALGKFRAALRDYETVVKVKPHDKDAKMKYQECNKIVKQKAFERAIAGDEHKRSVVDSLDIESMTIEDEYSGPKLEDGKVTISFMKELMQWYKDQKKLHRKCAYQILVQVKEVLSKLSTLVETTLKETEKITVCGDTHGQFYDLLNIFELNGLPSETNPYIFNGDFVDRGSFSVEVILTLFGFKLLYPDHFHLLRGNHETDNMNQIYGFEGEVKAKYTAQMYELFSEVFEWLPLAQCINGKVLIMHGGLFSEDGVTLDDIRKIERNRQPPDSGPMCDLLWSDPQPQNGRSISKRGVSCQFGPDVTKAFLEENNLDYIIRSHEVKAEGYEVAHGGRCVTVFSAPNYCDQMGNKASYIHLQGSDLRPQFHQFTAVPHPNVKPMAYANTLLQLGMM
Active calls of the source: *; ? = inconclusive; · = no result shown.

SMILES	CSC inhib	ALR inh	PP1 counter	Calb FLC	PP5 inh
CCCc1ccc(-c2cc(NC(=O)CSc3n[nH]c(N)n3)n(-c3ccccc3)n2)cc1	91*	5	1	12	6
O=C(NNS(=O)(=O)c1ccc(C(=O)NC2CCCC2)cc1)c1ccncc1	-12	99*	-1	-7	2
Cc1cc(O)ccc1NC(=O)c1ccccc1	3	99*	-18	-7	3
O=C(CSc1cccc[n+]1[O-])c1cc(Cl)ccc1Cl	-1	48	4	100*	-1
CCN(CC)c1ccc(/C=N/N2CCN(c3ccccn3)CC2)cc1	-6	33	-4	-13	-2
CC(C)(C)NC(=O)Cn1nc(C(F)(F)F)c2c1CCCC2	-4	1	-2	-2	2
COc1ccccc1Nc1c2c(nc3ccccc13)CCC2	70	99*	0	38	0
O=C(NC(=S)N1CCN(c2ccc(F)cc2)CC1)c1cccs1	5	95*	0	35	2
c1ccc(-c2cncnc2)nc1	-8	-9	-2	·	-1
CCOc1cc(/C=N\NC(=O)c2ccc(NC(=O)CC)cc2)ccc1OC(=O)c1ccccc1	30	-7	2	-4	0
COc1cc(CN2CCN(c3cccc(Cl)c3)CC2)cc(OC)c1OC	93*	0	5	-4	4
COc1ccc(-c2cn(Cc3ccc(C(N)=O)cc3)c(-c3ccncc3)n2)cc1	7	98*	2	·	2
O=C(NCC(c1cccs1)N1CCOCC1)c1ccc(Cl)cc1 (stereo not given)	-7	-4	-1	-9	-1
Cn1ncc(N=Cc2ccccc2[N+](=O)[O-])c1C(N)=O	-12	-9	-5	-8	2
Cc1n[nH]c(=O)nc1N1CCN(c2ccccc2)CC1	·	?	-3	30	-3
Cc1cc(C(=O)C(=O)O)c(C)n1-c1ccc(Cl)c(Cl)c1	-15	95*	-3	-5	-1
Cc1cccc(/C=N/n2c(-c3ccccc3)n[nH]c2=S)c1O	-8	91*	-1	7	1
CCOc1ccc(-n2c(-c3ccc(OC)cc3)c[n+]3c2CCCCC3)cc1	34	-1	-2	110*	2
CC(C)(C)C(=O)NC(=S)NNC(=O)c1ccncc1	3	·	0	-23	-2
CC(=O)N1CCc2cc(S(=O)(=O)NC(C(=O)NC3CCCc4ccccc43)C(C)C)ccc21 (stereo not given)	·	0	-6	0	2
CCN(CC)c1ccc(NC(=O)CSc2nnc3nc(C)cc(C)n23)cc1	-3	99*	-3	1	-3
COC(=O)c1c(NC(=O)c2ccccc2)sc2c1CC(C)(C)OC2	80*	-3	-2	-7	0
O=C(CCS(=O)(=O)c1ccccc1)Nc1ncc([N+](=O)[O-])s1	17	-2	-1	99*	-2
COCCn1nnnc1C(c1ccccc1)N1CCN(c2ccccc2)CC1 (stereo not given)	-4	97*	-2	4	1
CCCC(=O)NNC(=O)CCC(=O)Nc1ccccc1Cl	·	8	6	2	2
SMILES	CSC inhib	ALR inh	PP1 counter	Calb FLC	PP5 inh
CCN1CCN(C(=O)c2cc3c(-c4ccc(Cl)cc4)nn(C)c3s2)CC1	11	98*	-11	10	5
Cc1cc(NC(=O)c2cc(-c3ccco3)on2)no1	14	-5	-4	1	-3
CC(=O)Nc1sc(C)c(C)c1C(=O)OCC(=O)N(CC(C)C)c1c(N)n(Cc2ccccc2)c(=O)[nH]c1=O	81*	-7	7	·	1
COc1ccc2c(N)c(C(=O)NN)[nH]c2c1	-24	1	-4	2	-1
O=C(C1CCN(S(=O)(=O)c2cccs2)CC1)N1CCN(c2ccccc2)CC1	-5	84*	-2	-2	0
Cc1ccc(-c2nnn(CC(=O)Nc3ccc(S(=O)(=O)N4CCC(C)CC4)cc3)n2)cc1	-5	-1	16*	-2	3
O=C1NC[C@H](Cc2ccc(O)cc2)N(CC2CCCCC2)C1=O	-11	54	0	10	1
CCOc1ccc(Br)cc1S(=O)(=O)N1CCC(C(N)=O)CC1	·	-9	1	11	0
O=C(c1ccc(Cn2cc(Cl)cn2)cc1)N1CCN(c2ccccc2)CC1	9	98*	-2	15	1
COc1ccc(C(=O)CSC2=C(C#N)C3(CCCCC3)C(C#N)=C(N)N2)cc1	-3	87*	1	0	3
COC(=O)c1sc(NC(=O)CSc2nncs2)c(C(=O)OC)c1C	-4	-3	-3	-2	6
Cc1ccc(-c2nnc3n2N=C(c2ccc(Br)cc2)CS3)cc1	15	18	-1	12	2
CCO[C@@H]1OC(C(=O)NC2CC2)=C[C@H](c2c[nH]c3ccccc23)[C@H]1CCCO	14	7	-2	-2	-1
CCCN1Cc2cccc(C(=O)NCc3ccc(C)cc3)c2C1=O	-11	-4	1	4	2
COc1ccc(S(=O)(=O)NCc2ccccn2)cc1OC	-11	·	1	13	1
COc1cccc(/C=N/NC(=O)c2c(C)nc3ccc(Cl)cn23)c1O	71	·	6	104*	4
Cc1ccc(Nc2nnc(SCC(=O)NC(Cc3c[nH]c4ccccc34)C(=O)O)s2)cc1 (stereo not given)	-9	94*	1	30	-1
CCOc1ccc(-c2nc(CSc3nncs3)cs2)cc1OC	46	94*	-3	-2	2
CCN=c1scc(C)n1/N=C/c1ccsc1	-1	99*	-1	-2	-1
N/N=C(\Cc1cscn1)c1ccc(O)cc1O	19	34	-3	-1	0
Cc1ccc(C(=O)Nc2cccc(Oc3ccccc3)c2)o1	-8	-13	1	-7	4
O=C(CSC1CC(=O)N(c2ccc(C(=O)O)cc2)C1=O)Nc1ccc2ccccc2c1 (stereo not given)	1	100*	1	-17	3
